{"source": "PubChem BioAssay (EPA / NIEHS)", "key": {"[1]": {"molecular_target": "human Endothelin Receptor Type B (ETB), EDNRB (gene 1910) (UniProt P24530)", "sequence (P24530 whole entry, looked up)": "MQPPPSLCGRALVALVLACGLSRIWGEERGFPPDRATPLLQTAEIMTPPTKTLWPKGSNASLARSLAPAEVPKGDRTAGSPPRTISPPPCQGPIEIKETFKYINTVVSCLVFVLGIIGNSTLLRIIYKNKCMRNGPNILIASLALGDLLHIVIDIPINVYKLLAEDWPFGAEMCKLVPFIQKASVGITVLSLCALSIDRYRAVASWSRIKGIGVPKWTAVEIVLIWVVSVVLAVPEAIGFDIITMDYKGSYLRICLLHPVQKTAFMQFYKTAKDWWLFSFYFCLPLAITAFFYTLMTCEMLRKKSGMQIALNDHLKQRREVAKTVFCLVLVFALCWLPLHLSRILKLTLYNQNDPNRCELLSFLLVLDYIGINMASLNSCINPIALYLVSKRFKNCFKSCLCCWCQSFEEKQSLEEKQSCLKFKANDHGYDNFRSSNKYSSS", "experiment": "NVS_GPCR_hETB: NovaScreen (NVS) G Protein-Coupled Receptor Assay for human Endothelin Receptor Type B (ETB) (AID 2283267)", "how_it_was_run": "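Human astrocytoma cell membranes; radioligand competitive binding read by filter scintillation counting 4 hours after dosing. Single-concentration duplicate screen at 25 uM, then singleton concentration-response up to 50 uM; loss of signal versus DMSO.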"}, "[2]": {"molecular_target": "human Neuropeptide Receptor Y1 (NPY1), NPY1R (gene 4886) (UniProt P25929)", "sequence (P25929 whole entry, looked up)": "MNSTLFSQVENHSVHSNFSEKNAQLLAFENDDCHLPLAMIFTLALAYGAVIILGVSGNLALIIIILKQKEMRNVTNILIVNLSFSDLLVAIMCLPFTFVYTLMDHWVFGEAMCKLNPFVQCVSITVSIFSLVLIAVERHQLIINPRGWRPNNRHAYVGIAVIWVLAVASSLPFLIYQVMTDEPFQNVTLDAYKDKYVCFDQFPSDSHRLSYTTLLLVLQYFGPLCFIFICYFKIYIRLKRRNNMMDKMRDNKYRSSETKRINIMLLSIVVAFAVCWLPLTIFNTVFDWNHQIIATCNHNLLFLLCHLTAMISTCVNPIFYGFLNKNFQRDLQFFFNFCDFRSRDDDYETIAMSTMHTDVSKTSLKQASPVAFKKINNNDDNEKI", "experiment": "NVS_GPCR_hNPY1: NovaScreen (NVS) G Protein-Coupled Receptor Assay for human Neuropeptide Receptor Y1 (NPY1) (AID 2283276)", "how_it_was_run": "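Cell-free radioligand binding using receptor extracted from SK-N-MC cells, 1 h incubation, filter-based scintillation counting. Primary screen single concentration 25 uM in duplicate; actives followed in concentration series. Loss of bound signal scored versus DMSO.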"}, "[3]": {"molecular_target": "human Orphanin, Opioid Related Nociceptin Receptor 1 (ORL1), OPRL1 (gene 4987) (UniProt P41146)", "sequence (P41146 whole entry, looked up)": "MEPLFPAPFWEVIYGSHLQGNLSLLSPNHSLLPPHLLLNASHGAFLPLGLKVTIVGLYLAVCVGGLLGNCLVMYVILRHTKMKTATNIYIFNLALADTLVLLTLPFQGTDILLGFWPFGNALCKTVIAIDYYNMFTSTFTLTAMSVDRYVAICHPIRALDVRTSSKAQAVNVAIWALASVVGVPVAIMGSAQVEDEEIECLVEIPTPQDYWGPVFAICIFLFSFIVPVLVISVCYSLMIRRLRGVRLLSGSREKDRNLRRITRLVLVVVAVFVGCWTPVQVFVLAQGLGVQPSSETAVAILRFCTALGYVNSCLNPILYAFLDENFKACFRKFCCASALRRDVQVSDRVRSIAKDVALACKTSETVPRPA", "experiment": "NVS_GPCR_hORL1: NovaScreen (NVS) G Protein-Coupled Receptor Assay for human Orphanin, Opioid Related Nociceptin Receptor 1 (ORL1) (AID 2283283)", "how_it_was_run": "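Filter-based radioligand displacement with receptor extracted from HEK293 cells, read 1 hour after dosing by scintillation counting. Duplicate single-point screen at 25 uM; qualifying chemicals then run in concentration-response to 50 uM, analysed relative to DMSO.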"}, "[4]": {"molecular_target": "human Vasopressin 1A Receptor (V1A), AVPR1A (gene 552) (UniProt P37288)", "sequence (P37288 whole entry, looked up)": "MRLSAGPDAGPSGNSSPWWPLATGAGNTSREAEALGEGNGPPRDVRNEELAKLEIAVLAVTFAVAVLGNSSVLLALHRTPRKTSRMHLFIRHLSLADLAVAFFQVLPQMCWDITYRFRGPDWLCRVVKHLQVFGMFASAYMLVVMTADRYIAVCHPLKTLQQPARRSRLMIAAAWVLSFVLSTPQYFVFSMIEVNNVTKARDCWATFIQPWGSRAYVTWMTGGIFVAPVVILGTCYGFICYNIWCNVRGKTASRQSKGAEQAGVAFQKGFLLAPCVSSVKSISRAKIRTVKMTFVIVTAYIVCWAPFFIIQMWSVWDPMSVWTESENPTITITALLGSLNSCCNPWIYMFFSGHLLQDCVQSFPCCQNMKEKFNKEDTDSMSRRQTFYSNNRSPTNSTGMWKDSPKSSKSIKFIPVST", "experiment": "NVS_GPCR_hV1A: NovaScreen (NVS) G Protein-Coupled Receptor Assay for human Vasopressin 1A Receptor (V1A) (AID 2283284)", "how_it_was_run": "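Cell-free radioligand displacement on human platelet preparations, 1.5 h incubation, filter-based scintillation counting. Chemicals first tested in duplicate at 25 uM; actives then run in concentration-response up to 50 uM, loss of signal fitted against DMSO.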"}, "[5]": {"tested_on": "5-hydroxytryptamine receptor 2C (pig)", "experiment": "NVS_GPCR_p5HT2C: NovaScreen (NVS) G Protein-Coupled Receptor Assay for pig Serotonin, 5-Hydroxytryptamine Receptor 2C (5HT2C) (AID 2283288)", "how_it_was_run": "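Pig choroid plexus membranes; radioligand competitive binding, filter-based scintillation counting, read 1 h after dosing. Primary screen in duplicate at 25 uM; actives then run as concentration series; loss of signal versus DMSO baseline.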"}, "[6]": {"molecular_target": "human Purinergic Receptor P2Y, P2RY1 (gene 5028) (UniProt P47900)", "sequence (P47900 whole entry, looked up)": "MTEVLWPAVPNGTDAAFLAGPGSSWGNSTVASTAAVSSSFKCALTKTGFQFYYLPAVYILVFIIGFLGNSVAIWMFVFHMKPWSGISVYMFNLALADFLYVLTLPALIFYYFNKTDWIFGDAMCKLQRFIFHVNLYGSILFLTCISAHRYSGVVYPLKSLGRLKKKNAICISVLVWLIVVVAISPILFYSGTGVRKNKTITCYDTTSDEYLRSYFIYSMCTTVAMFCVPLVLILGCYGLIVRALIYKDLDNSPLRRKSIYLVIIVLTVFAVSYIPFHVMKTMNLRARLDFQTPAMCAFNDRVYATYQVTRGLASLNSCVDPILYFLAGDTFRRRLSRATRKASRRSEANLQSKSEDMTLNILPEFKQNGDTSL", "experiment": "NVS_GPCR_hPY2: NovaScreen (NVS) G Protein-Coupled Receptor Assay for human Purinergic Receptor P2Y (AID 2283281)", "description": "NVS_GPCR_hPY2 is a biochemical, single-readout assay that uses extracted gene-proteins from U937 in a cell-free assay. Measurements were taken 1 hour after chemical dosing in a 48-well plate.NVS_GPCR_hPY2 is one of one assay component(s) measured or calculated from the NVS_GPCR_hPY2 assay. It is designed to make measurements of radioligand binding, a form of binding reporter, as detected with scintillation counting signals by Filter-based radiodetection technology.Data from the assay component NVS_GPCR_hPY2 was analyzed into 1 assay endpoint. This assay endpoint, NVS_GPCR_hPY2, was analyzed in the positive analysis fitting direction relative to DMSO as the negative control and baseline of activity. […] Furthermore, this assay endpoint can be referred to as a primary readout, because the performed assay has only produced 1 assay endpoint. […]\nBinding assays used specific radioligands (tritiated, iodinated) with non-radioactive competitive displacement ligands in agonist or antagonist protocols (as indicated) and various reference compounds and inhibitors to titrate specific binding to receptors and transporters. Most enzyme assays (CYPs, kinases, phosphatases, proteases, HDACs) used recombinant protein and specific substrates (fluorescence mostly, some colorimetric and radioactive) and inhibitors, followed by a biochemical separation of substrate and product. […]"}, "[7]": {"molecular_target": "rat Serotonin, 5-Hydroxytryptamine Receptor 1 (5HT1), Non-Selective Binding, Htr1a (gene 24473) (UniProt P19327)", "sequence (P19327 whole entry, looked up)": "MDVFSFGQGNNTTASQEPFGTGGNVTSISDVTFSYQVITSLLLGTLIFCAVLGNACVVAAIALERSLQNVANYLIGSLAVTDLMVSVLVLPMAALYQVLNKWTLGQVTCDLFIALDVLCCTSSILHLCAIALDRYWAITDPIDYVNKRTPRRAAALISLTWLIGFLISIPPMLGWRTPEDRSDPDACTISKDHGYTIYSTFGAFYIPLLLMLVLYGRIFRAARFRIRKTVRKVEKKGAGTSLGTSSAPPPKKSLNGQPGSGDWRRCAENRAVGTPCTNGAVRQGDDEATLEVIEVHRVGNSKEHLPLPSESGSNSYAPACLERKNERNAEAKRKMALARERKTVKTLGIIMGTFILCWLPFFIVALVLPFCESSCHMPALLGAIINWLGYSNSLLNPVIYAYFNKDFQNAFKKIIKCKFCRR", "experiment": "NVS_GPCR_r5HT1_NonSelective: NovaScreen (NVS) G Protein-Coupled Receptor Assay for rat Serotonin, 5-Hydroxytryptamine Receptor 1 (5HT1), Non-Selective Binding (AID 2283286)", "how_it_was_run": "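Rat cortical membranes, radioligand displacement, 1 h incubation, read by filter scintillation. Primary screen in duplicate at 25 uM. Hits (e.g. ≥30% inhibition) went to concentration-response up to 50 uM, fitted as loss of binding versus DMSO.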"}, "[8]": {"molecular_target": "rat Adrenergic, Alpha 1, Non-selective Receptor (Adra1), Adra1a (gene 29412) (UniProt P43140)", "sequence (P43140 whole entry, looked up)": "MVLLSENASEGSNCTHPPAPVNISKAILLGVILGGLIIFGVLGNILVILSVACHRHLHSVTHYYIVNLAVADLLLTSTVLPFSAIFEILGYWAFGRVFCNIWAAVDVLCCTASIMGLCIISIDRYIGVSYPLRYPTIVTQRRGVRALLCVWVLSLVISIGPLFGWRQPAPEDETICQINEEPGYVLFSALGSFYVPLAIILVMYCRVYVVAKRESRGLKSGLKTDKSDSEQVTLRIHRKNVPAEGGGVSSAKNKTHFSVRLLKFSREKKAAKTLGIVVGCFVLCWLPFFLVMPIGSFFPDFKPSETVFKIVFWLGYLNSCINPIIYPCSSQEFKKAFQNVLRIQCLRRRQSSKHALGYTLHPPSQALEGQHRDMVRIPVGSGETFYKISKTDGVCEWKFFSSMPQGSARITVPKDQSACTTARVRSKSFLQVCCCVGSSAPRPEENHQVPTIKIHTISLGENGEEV", "experiment": "NVS_GPCR_rAdra1_NonSelective: NovaScreen (NVS) G Protein-Coupled Receptor Assay for rat Adrenergic, Alpha 1, Non-selective Receptor (Adra1) (AID 2283289)", "how_it_was_run": "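Rat forebrain membranes; radioligand displacement read by filter-based scintillation counting 1 h after dosing. Primary screen in duplicate at 25 uM; hits (e.g. ≥30% inhibition) rerun as concentration–response to 50 uM max. Fitted versus DMSO.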"}}, "note": "Several values for one entry are separate records, joined by “and”; a condition that tells them apart may be missing. Equal entries are not always repeated. Records with an inconclusive call do not appear. Activity calls are given as the source filed them. Rule for the calls: active = hit-call score of the fitted dose curve at least 0.9, where 1 is the maximum; inconclusive = response in the unintended direction; inactive = score below 0.9.", "data": [{"smiles": "O=C1c2ccccc2C(=O)N1SC(Cl)(Cl)Cl", "values": [{"measurement": "outcome", "setting": "[1]", "value": "inactive"}]}, {"smiles": "Oc1ccc(Cl)cc1Cc1ccccc1", "values": [{"measurement": "outcome", "setting": "[1]", "value": "inactive"}, {"measurement": "outcome", "setting": "[2]", "value": "inactive"}, {"measurement": "AC50", "setting": "[3]", "value": "25.2 µM (active) and 47 µM (active)"}, {"measurement": "outcome", "setting": "[4]", "value": "inactive"}, {"measurement": "AC50", "setting": "[5]", "value": "12.6 µM (active) [middle of 4 runs]"}]}, {"smiles": "CC(C)(C)C(O)C(Oc1ccc(Cl)cc1)n1cncn1", "note": "(stereo unspecified)", "values": [{"measurement": "outcome", "setting": "[6]", "value": "inactive"}]}, {"smiles": "O=S(=O)(O)C(F)(F)C(F)(F)C(F)(F)C(F)(F)C(F)(F)C(F)(F)C(F)(F)C(F)(F)F", "values": [{"measurement": "AC50", "setting": "[6]", "value": "15.8 µM (active)"}]}, {"smiles": "COP(=S)(OC)Oc1ccc([N+](=O)[O-])cc1", "values": [{"measurement": "outcome", "setting": "[7]", "value": "inactive"}]}, {"smiles": "CC(C)OC(=O)Nc1cccc(Cl)c1", "values": [{"measurement": "outcome", "setting": "[8]", "value": "inactive"}]}, {"smiles": "ClC1C(Cl)C(Cl)C(Cl)C(Cl)C1Cl", "note": "(stereo unspecified)", "values": [{"measurement": "outcome", "setting": "[8]", "value": "inactive"}]}]}
